Assay results taken from PubChem BioAssay (NCI).
The panel holds about 79,000 compounds, 15% with a hit somewhere; the sample as a whole holds those more often. Rule as the data show it: active = growth inhibition above about 70%; inactive = the rest. Where a SMILES comes first, the peptide text is derived from it.

Legend:
[1] = NCI Yeast Anticancer Drug Screen. Data for the rad50 strain (AID 155);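 also: 0% = growth of vehicle-only cultures of the same strain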; conditions: S. cerevisiae rad50 strain growth inhibition; at 50.0 µM; active compounds read high
In short: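 Relative growth inhibition (compound vs vehicle) was measured in yeast with a defined repair-gene alteration.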

[2] = NCI Yeast Anticancer Drug Screen. Data for the mec2-1 strain (AID 157); conditions: S. cerevisiae mec2-1 strain, at 50.0 µM, active compounds read high
In short: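 mec2-1 yeast strain, carrying an alteration in DNA damage repair or cell cycle control, was exposed to compounds; growth inhibition was measured relative to vehicle-treated controls.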

[3] = NCI Yeast Anticancer Drug Screen. Data for the sgs1 mgt1 strain (AID 161);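 also: 0% = growth of cultures given vehicle only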; conditions: S. cerevisiae sgs1 mgt1 strain, at 50.0 µM, active compounds read high
In short: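 Percent growth inhibition was derived by comparing compound-exposed mutant yeast with vehicle-exposed cultures. The strain carries alterations in DNA damage repair.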

[4] = NCI Yeast Anticancer Drug Screen. Data for the cln2 rad14 strain (AID 165);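 also: 0% = growth equal to vehicle treated cultures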; conditions: S. cerevisiae cln2 rad14 strain, at 50.0 µM, active compounds read high
In short: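 Yeast carrying cln2 and rad14 alterations (cell cycle control and DNA damage repair) were exposed to compounds. Growth inhibition was measured against vehicle-treated controls.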

[5] = NCI Yeast Anticancer Drug Screen. Data for the bub3 strain (AID 167); conditions: S. cerevisiae bub3 mutant strain, at 50.0 µM, active compounds read high
In short: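 Screening used yeast with an engineered genetic alteration affecting cell cycle control. Compound-exposed cultures were compared with vehicle cultures, and reduced growth was taken as inhibition.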

[6] = NCI Yeast Anticancer Drug Screen. Data for the mlh1 rad18 strain (AID 175); conditions: S. cerevisiae mlh1 rad18 strain growth inhibition; at 50.0 µM; active compounds read high
In short: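 Growth inhibition of the yeast strain was measured after compound exposure and expressed relative to vehicle-treated controls. The strain carries defined defects in DNA damage repair.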

Measured: growth inhibition

CCOP(=O)(Cc1ccc(CP(=O)(OCC)OCC)n1C)OCC
inactive: [1] -6.15% | [2] -7.5% | [3] -13.7% | [4] 17.4% | [5] -4.7% | [6] 15.1%

Cc1ccc(C2CCC(C#N)=CN2C)cc1 (stereo unspecified)
inactive: [1] 11.5% | [2] -0.25% | [3] 1.5% | [4] -39.4% | [5] -13% | [6] 3.6%

CCSCC(N)C(=O)O (stereo unspecified)
inactive: [1] -16.1% | [2] 2.5% | [3] 7.45% | [4] -7.25% | [5] 3.35% | [6] -9%

CN(C)S(=O)(=O)c1ccc(NC(=O)OC(C)(c2ccccc2)C2CCCCC2)cc1 (stereo unspecified)
inactive: [1] 17.4% | [2] 2% | [3] 4.05% | [4] 7.75% | [5] 1.35% | [6] 4%

COc1cccc(Oc2cccc[n+]2CC(C)=O)c1
inactive: [1] -57.5% | [2] -10.3% | [3] 3.75% | [4] 8.4% | [5] 0.3% | [6] 1.15%

O=C1CCC2CCC1C2 (stereo unspecified)
inactive: [1] 10.1% | [2] -16.6% | [3] -41.3% | [4] 15.8% | [5] -36.7% | [6] -28.3%

O=C(Cc1nc2ccc(C(=O)c3ccccc3)cc2[nH]c1=O)C(=O)Nc1nc2ccccc2[nH]1
inactive: [1] -23.1% | [2] 19.3% | [3] -4.05% | [4] -17.9% | [5] -4.25% | [6] 9.5%

COC(=O)/C=C(/C=C1/C(C#N)=C(N)N(c2ccc(Cl)cc2)C1(C)/C(=C/C(=O)OC)C(=O)OC)C(=O)OC (stereo unspecified)
inactive: [1] -3.15% | [2] -11.4% | [3] 2.5% | [4] 6.95% | [5] 21.8% | [6] 10.7%

CC(/C=N/NC1=NCCCCN1)=N\NC1=NCCCCN1
inactive: [1] -4.95% | [2] -16% | [3] -15.6% | [4] 8.8% | [5] -10.6% | [6] -16.4%

COc1cc(C2C(Cl)C(=O)N2NC(=O)c2ccc(N)cc2)ccc1O (stereo unspecified)
inactive: [1] 5.15% | [2] -0.75% | [3] -25.1% | [4] -3.8% | [5] -16.4% | [6] -8.75%

C=CC(=O)NC(=O)/C=C/c1cccnc1
inactive: [1] 17.4% | [2] -8.05% | [3] 1% | [4] -3.25% | [5] 10.7% | [6] 5.5%

CCOc1ccc(C(=O)OC)cc1
inactive: [1] 31.1% | [2] -3.45% | [3] 31% | [4] 16.8% | [5] 38.8% | [6] 23.7%

Cc1ncc(CO)c(/C=N\Nc2ccc([N+](=O)[O-])cc2[N+](=O)[O-])c1O
inactive: [1] -21.4% | [2] 19.2% | [3] 9.7% | [4] -17.7% | [5] 11.3% | [6] 13.9%

CCNC(=O)C1Cc2ccccc2N(CC)C1 (stereo unspecified)
inactive: [1] -13.4% | [2] -6.65% | [3] -0.75% | [4] -12.2% | [5] -1.9% | [6] 2.75%

CCN(CC)CCSC(=O)C(O)(c1ccccc1)c1cccc(C)c1 (stereo unspecified)
inactive: [1] 9.1% | [2] 10.1% | [3] -2.2% | [4] -11.9% | [5] -1.4% | [6] 10.6%

CC(C)(C)C1CCC2c3c([nH]c4ccccc34)C3C(=O)N(c4cc(Cl)ccc4Cl)C(=O)C3C2C1 (stereo unspecified)
inactive: [1] 18% | [2] 0.75% | [3] -4.05% | [4] 5.4% | [5] 6.3% | [6] 0.9%

C(=N\c1oc(-c2ccccc2)c(-c2ccccc2)c1-c1ccccc1)/c1ccccc1
inactive: [1] 14.4% | [2] -5.15% | [3] -4.85% | [4] 14.3% | [5] 4.2% | [6] 6.2%

CC1NCCC(CC(=O)O)C1CC(=O)O (stereo unspecified)
inactive: [1] -7.55% | [2] -26% | [3] 1.75% | [4] -41.1% | [5] -26.8% | [6] -10.3%

ClCCCCCOCCCCCCl
inactive: [1] 8.15% | [2] 1.25% | [3] -1.5% | [4] -11.7% | [5] -4.75% | [6] -1.05%

COc1ccc(C2c3cc4c(cc3OC(Nc3ccccc3)C2C)OCO4)cc1 (stereo unspecified)
inactive: [1] 9% | [2] 9.95% | [3] 30% | [4] 43.8% | [5] 27.1% | [6] 33.6%

COc1cccc(C(=O)NNC(=O)c2cccc(OC)c2)c1
inactive: [1] -1.5% | [2] -15.9% | [3] -9.35% | [4] 9.55% | [5] -1.9% | [6] -1.85%

CCOC(=O)/C(O)=C(/C=NC(=S)c1ccncc1)C(=O)OCC
inactive: [1] -28.2% | [2] -29.8% | [3] -15.3% | [4] -6.45% | [5] -13.8% | [6] -31%

CCn1c(C)nc([N+](=O)[O-])c1Sc1ncn[nH]1
inactive: [1] 10.2% | [2] -10.3% | [3] 11.2% | [4] 5.1% | [5] -7.05% | [6] -59.7%

[O-]/[N+](=C\c1ccc(OCc2ccccc2)cc1)c1ccccc1
inactive: [1] 16.5% | [2] -18.4% | [3] -20.7% | [4] -2.65% | [5] -4.25% | [6] -13.5%

CC1=C(C#N)C(=N)OC1(C)C1CC(=O)C=CC1=O (stereo unspecified)
inactive: [1] -11.5% | [2] 27.4% | [3] 7.9% | [4] 20.5% | [5] 4.55% | [6] 4.6%

O=C(O)/C(Br)=C(\Br)c1ccccc1
inactive: [1] 23.9% | [2] 15.8% | [3] 14.6% | [4] 14.4% | [5] 1.55% | [6] 12.5%

COc1ccccc1C(=O)NO
inactive: [1] -14.1% | [2] -27.2% | [3] -22.9% | [4] 8.05% | [5] -14.2% | [6] -7.55%

CCCCCCCOC(=O)c1ccccc1Cl
inactive: [1] 7.3% | [2] -10.1% | [3] 23.4% | [4] -6.7% | [5] 13.9% | [6] 2%

CC(=O)OCC(OC(C)=O)C(OC(C)=O)C(C=NN(C(C)=O)S(=O)(=O)c1ccc(/C=C2\NC(=O)NC2=O)cc1)OC(C)=O (stereo unspecified)
inactive: [1] -4.6% | [2] -30.9% | [3] -17.9% | [4] 14% | [5] -17.8% | [6] -7.15%

CC(=O)N(C)c1ccc(Nc2cc(S(=O)(=O)O)c(N)c3c2C(=O)c2ccccc2C3=O)cc1
inactive: [1] -20.2% | [2] -14.1% | [3] -27.4% | [4] -13.8% | [5] -37.3% | [6] -4.25%

CCOC(=O)\C(C#N)=C/C=C(C)/C(C)=C/Nc1ccc([N+](=O)[O-])cc1[N+](=O)[O-]
inactive: [1] 10.9% | [2] 7.85% | [3] -18.4% | [4] -5.2% | [5] 0.8% | [6] 22.6%

O=C(Cc1ccccc1)NN1C(=O)/C(=C\c2ccccc2)SC1=Nc1ccccc1
inactive: [1] 12% | [2] -1.35% | [3] 19.3% | [4] 35.5% | [5] 9.15% | [6] 10.8%

CC(=O)NC(CO)C(=O)NC(Cc1ccc(O)cc1)C(=O)NCC(N)=O (stereo not drawn) (Ac-Ser-Tyr-Gly-NH2; configuration not given here)
inactive: [1] -26.7% | [2] -23.5% | [3] -9.4% | [4] 18.8% | [5] 10.9% | [6] -6.8%

Cn1c(=O)c(N=Nc2c(=O)n(C)c(=O)n3c2[nH]c2ccccc23)c2[nH]c3ccccc3n2c1=O
inactive: [1] -2.1% | [2] 17.1% | [3] 7.4% | [4] -27.4% | [5] -10.7% | [6] 12.2%

CC1(C)NC(=O)N(CCCCCCN2C(=O)NC(C)(C)C2=O)C1=O
inactive: [1] 5.1% | [2] -9.45% | [3] 5.85% | [4] 6.1% | [5] -20.2% | [6] 8.6%

CCOC(=O)C(NC(C)=O)(C(=O)OCC)C1CCCCC1=O (stereo unspecified)
inactive: [1] -10.8% | [2] 2.65% | [3] -33.4% | [4] -3.4% | [5] -10.8% | [6] -20.5%

CC(C)CCNc1nc(N)[nH]c(=O)c1NC=O
inactive: [1] -16.7% | [2] 16.1% | [3] -0.55% | [4] 7.5% | [5] 2.7% | [6] -56.6%

Cc1c(CCC(C)C)oc2cc3oc(CCC(C)C)c(C)c3cc12
inactive: [1] 21.7% | [2] 2.2% | [3] 2% | [4] -4.8% | [5] 6.3% | [6] 18.5%

COc1cc(CCl)cc(OC)c1OC
inactive: [1] -13.7% | [2] -12% | [3] -7.7% | [4] -21.9% | [5] -7.65% | [6] -11.8%

CN(C)CCNC1c2ccccc2-c2ccccc21
inactive: [1] -15.1% | [2] -22.6% | [3] 3.35% | [4] -0.9% | [5] 10.2% | [6] -9%

CCCCCCc1cn([C@H]2C[C@H](O)[C@@H](CO)O2)c(=O)[nH]c1=O
inactive: [1] -5.6% | [2] -5.4% | [3] 7.2% | [4] -12.8% | [5] 3% | [6] 9.15%
